Assay results reported in PubChem BioAssay (NCI).
This is part of a sample that, as a whole, favours compounds with a hit. Of some 79,000 tested, about 15% had one in any assay. The source made the active and inactive calls. No stated cut-off is given here; in the data, active means growth inhibition above about 70%; inactive means the rest.

Columns and labels:
[1] = NCI Yeast Anticancer Drug Screen. Data for the rad50 strain (AID 155);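 further: 0% = growth of vehicle-only cultures of the same strain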; settings: S. cerevisiae rad50 strain growth inhibition; at 50.0 µM; stronger effect = higher value
How it was run: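 DNA repair mutant yeast, compound exposure, growth read-out; inhibition is taken relative to vehicle.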

[2] = NCI Yeast Anticancer Drug Screen. Data for the mec2-1 strain (AID 157); settings: S. cerevisiae mec2-1 strain, at 50.0 µM, stronger effect = higher value
How it was run: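 Readout is yeast growth inhibition, normalised to vehicle-treated controls, in the mec2-1 strain exposed to compound.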

[3] = NCI Yeast Anticancer Drug Screen. Data for the sgs1 mgt1 strain (AID 161);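 further: 0% = growth of cultures given vehicle only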; settings: S. cerevisiae sgs1 mgt1 strain, at 50.0 µM, stronger effect = higher value
How it was run: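 Percent growth inhibition was derived by comparing compound-exposed mutant yeast with vehicle-exposed cultures. The strain carries alterations in DNA damage repair.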

[4] = NCI Yeast Anticancer Drug Screen. Data for the cln2 rad14 strain (AID 165);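 further: 0% = growth equal to vehicle treated cultures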; settings: S. cerevisiae cln2 rad14 strain, at 50.0 µM, stronger effect = higher value
How it was run: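 Relative to vehicle controls, growth inhibition of compound-treated cln2 rad14 yeast was recorded.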

[5] = NCI Yeast Anticancer Drug Screen. Data for the bub3 strain (AID 167); settings: S. cerevisiae bub3 mutant strain, at 50.0 µM, stronger effect = higher value
How it was run: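 In this screen, a yeast mutant lacking normal mitotic checkpoint function is challenged with compound. Relative growth versus vehicle gives the inhibition value.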

[6] = NCI Yeast Anticancer Drug Screen. Data for the mlh1 rad18 strain (AID 175); settings: S. cerevisiae mlh1 rad18 strain growth inhibition; at 50.0 µM; stronger effect = higher value
How it was run: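 Test agents were incubated with a yeast strain of defined genotype (DNA damage repair defect). Inhibition of growth was derived by comparison with vehicle-exposed cultures.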

Measured: growth inhibition

COc1ccc(-c2ccc(OC)cc2)cc1
inactive: [1] 2.9% | [2] -2.75% | [3] -3.8% | [4] -0.65% | [5] 21.4% | [6] 3%

O=C(Nc1cccc(Cl)c1)c1ccc(Cl)cc1
inactive: [1] 2.95% | [2] 24.2% | [3] 7.75% | [4] -12.9% | [5] 26.7% | [6] 4.3%

NC(=O)CNC(=O)c1ccc(N)cc1
inactive: [1] 16.8% | [2] 7.6% | [3] 11.2% | [4] 15.6% | [5] 1.25% | [6] 18.4%

CC(C)CCCOC(=O)c1ccccc1
inactive: [1] 3.05% | [2] -6.5% | [3] -1.65% | [4] -3.2% | [5] 21.6% | [6] -1%

COc1cc(O)c2c(c1)Cc1cc(C)cc(O)c1C2=O
inactive: [1] 10.2% | [2] -1% | [3] 6.2% | [4] 22.5% | [5] 16.6% | [6] 1.65%

O=C(Nc1ccccc1Cl)Oc1ccc(Cl)cc1Cc1ccccc1
active: [1] 99.7% | [2] 99.7% | [3] 99.7% | [4] 99.7% | [5] 99.7% | [6] 99.7%

Clc1ccc(CSC2=NCCN2)cc1Cl
inactive: [1] -17% | [2] -26.4% | [3] -21.9% | [4] -24.4% | [5] -14% | [6] 12.8%

CC(C)C(O)(C(=O)O)C(C)C
inactive: [1] 11.1% | [2] -11% | [3] -4.1% | [4] -4.3% | [5] -17.9% | [6] -1.15%

COC(=O)c1nc(N)nc(C(=O)OC)c1C(=O)c1cc(Cl)ccc1Cl
inactive: [1] -8.35% | [2] -7.9% | [3] -1.25% | [4] -18.2% | [5] -6.3% | [6] -5.65%

COC(=O)[C@@]12OC[C@]34[C@H]([C@@H](O)[C@@H]1O)[C@@]1(C)CC(=O)C(O)=C(C)[C@@H]1C[C@H]3OC(=O)[C@H](OC(=O)/C=C(\C)C(C)CO)[C@@H]24 (stereo partly specified)
inactive: [1] -0.7% | [2] -16.7% | [3] -13.3% | [4] -1.7% | [5] -18.9% | [6] -28.8%

CCNC(=O)OCCN(CCOC(=O)NCC)CCc1cccc(OC)c1OC
inactive: [1] 6.1% | [2] 6.65% | [3] -7.3% | [4] 1.95% | [5] -3.5% | [6] 20.6%

Cc1no[n+]([O-])c1NC(=O)OCc1ccccc1
inactive: [1] -1.8% | [2] -11% | [3] -2.6% | [4] -37.8% | [5] -15.3% | [6] 6.9%

O=C(OCc1ccccc1)c1ccc(NCc2cc(O)ccc2O)cc1
active: [1] 88.7% | [2] 90.7% | [3] 89.7% | [4] 89.6% | [5] 88% | [6] 92.2%

COC(=O)c1cccnc1F
inactive: [1] 3.9% | [2] -15.2% | [3] -14.7% | [4] -1.65% | [5] -30.2% | [6] -2.45%

CC(=O)OCCOC1c2ccccc2-c2ccccc21
inactive: [1] 7.1% | [2] -2.75% | [3] 18.2% | [4] 18.6% | [5] 25.3% | [6] 13.8%

CC1(O)Oc2c(cc(C(C)(C)C)cc2C(C)(C)C)C1=O (stereo unspecified)
inactive: [1] 17.4% | [2] -10.1% | [3] 18.2% | [4] -9% | [5] 23.6% | [6] 42.6%

Cc1cc2c(=O)n(-c3ccc(F)cc3)c(C)nc2c(C(=O)O)c1C
inactive: [1] -11.3% | [2] -8.75% | [3] -0.6% | [4] 10% | [5] -14.6% | [6] 9.55%

COC1=C(C(=O)c2ccc(OC)c(OC)c2)COC1=O
inactive: [1] -8.4% | [2] -13.3% | [3] -4.5% | [4] -4.4% | [5] 31.4% | [6] 7.15%

COc1ccc2c(cnc3c4cc(OC)c(OC)cc4ccc23)c1
inactive: [1] 15.2% | [2] -0.85% | [3] 4.05% | [4] -4.9% | [5] 24.9% | [6] 3.6%

COc1ccc(/C=C/c2c([N+](=O)[O-])c(=O)n(C)c(=O)n2C)cc1
inactive: [1] -14.7% | [2] 0.95% | [3] -3.1% | [4] 16.1% | [5] 2.65% | [6] -10.2%

C=CCOC(=O)OCCOC(=O)OCC=C
inactive: [1] 6.4% | [2] -4.7% | [3] -2.05% | [4] -1.55% | [5] 24.1% | [6] -1.55%

CC(=O)/C=C(\O)c1c(C)[nH]c2ccccc12
inactive: [1] -16% | [2] 9% | [3] -3.95% | [4] -41.4% | [5] -11.9% | [6] -5.95%

Cn1c(=O)c2c(nc(/N=C/c3ccncc3)n2C)n(C)c1=O
inactive: [1] -3.35% | [2] -5.95% | [3] -5.9% | [4] -75.7% | [5] -16.8% | [6] -2.85%

COc1ccc(Cl)[n+]([O-])n1
inactive: [1] -20.3% | [2] -4.15% | [3] -2% | [4] 0.8% | [5] -10.3% | [6] -29.6%

Cc1ccc([N+](=O)[O-])cc1NC(=O)C(=O)C1CCC2=C(Sc3ccccc3N2)C1=O (stereo unspecified)
inactive: [1] 0.5% | [2] -16.9% | [3] -9.45% | [4] -17.9% | [5] -0.4% | [6] -5.85%

Nc1nc2ncn(CC(O)COC(=O)c3ccccc3)c2c(=O)[nH]1 (stereo unspecified)
inactive: [1] 23.8% | [2] -8.85% | [3] 27.3% | [4] 28.3% | [5] 27.4% | [6] 39.2%

CC(O)CNC(C)(C)CN (stereo unspecified)
inactive: [1] -7.45% | [2] -15.5% | [3] -10.4% | [4] 4.4% | [5] -18.8% | [6] -4%

CC(=O)OC(CC1(C)C(C)CCC23COC(=O)C2=CCCC31)c1ccoc1 (stereo unspecified)
active: [1] 87.3% | [2] 82.2% | [3] 85.7% | [5] 81.2% | [6] 82%
inactive: [4] 63.5%

Cc1ccc(Nc2ccc(O)cc2)cc1
inactive: [1] 40.4% | [2] -2.1% | [3] 29.5% | [4] -8.25% | [5] -10.8% | [6] 26%

CC1c2ccccc2CC(CCN(C)C)c2ccccc21 (stereo unspecified)
inactive: [1] 8.1% | [2] -12.8% | [3] 34% | [4] 13.4% | [5] 28.6% | [6] -20.3%

COc1cc(C2C3=C(COC3=O)Oc3cc4c(cc32)OCO4)cc(OC)c1OC(C)=O (stereo unspecified)
inactive: [1] -15.5% | [2] -22.9% | [3] 1.55% | [4] 16.1% | [5] -8.3% | [6] -2.5%

COc1ccc(CCNC(=O)CCC2CCN(CCc3ccc(OC)c(OC)c3)CC2)cc1OC
inactive: [1] 16.2% | [2] -2.05% | [3] 1.65% | [4] 22.4% | [5] -1.5% | [6] 3.6%

O=C(O)C(=C\c1ccccc1)/C(=C\c1ccccc1)C(=O)OCc1ccccc1
inactive: [1] 16.9% | [2] 5.3% | [3] 19.9% | [4] -0.4% | [5] 47.5% | [6] 8.4%

O=C1CCCC2C1C1CCCC(=O)C21 (stereo unspecified)
inactive: [1] 6.95% | [2] -7.45% | [3] 3.1% | [4] 0.9% | [5] 3.15% | [6] 20.2%

C=C1C(=O)O[C@@H]2[C@H]3O[C@]3(C)CCC=C(C)CC[C@@H]12
inactive: [1] -2.7% | [2] -7.05% | [3] 2.15% | [4] 9.05% | [5] -11.8% | [6] -6.75%

C#CC[N+](C)(CC#C)CC#C
inactive: [1] 9.85% | [2] 7.8% | [3] 13% | [4] 11.9% | [5] 9.7% | [6] 9.2%

Cc1ccc(C(CCCl)OC(C)C)cc1 (stereo unspecified)
inactive: [1] 7% | [2] 7.35% | [3] 22% | [4] 25.2% | [5] 22.6% | [6] 17.8%

O=C(Cc1ccccc1)c1ccccc1C(=O)NCc1ccccc1
inactive: [1] -5.8% | [2] -3.45% | [3] 1.1% | [4] -66.5% | [5] 14.9% | [6] -7.1%

O=C1C2CN(Cc3ccccc3)CC2C(=O)N1c1ccccc1 (stereo unspecified)
inactive: [1] 1.9% | [2] 13% | [3] 9.25% | [4] -51.8% | [5] -37.7% | [6] 18.2%

O=S1(=O)OCCOS(=O)(=O)C1F
inactive: [1] -69% | [2] -4.65% | [3] -22.4% | [4] -23.2% | [5] -5.35% | [6] -16.1%

CC(C)=CC(=O)N1CCN(C(=O)C=C(C)C)CC1
inactive: [1] -33.9% | [2] -20.1% | [3] -5.75% | [4] 18.8% | [5] 10.9% | [6] -10.4%
